Results published in PubChem BioAssay (EPA / NIEHS).
Inconclusive results are not listed. Activity calls are given as the source filed them. Rule for the calls: active = hit-call score of the fitted dose curve at least 0.9, where 1 is the maximum; inconclusive = response in the unintended direction; inactive = score below 0.9.

Columns and labels:
[1] = TOX21_p53_BLA_p2_viability: Viability Assessment in the Tox21 HCT-116 p53 Agonism Beta-lactamase Assay, Phase 2 (AID 2283591);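 note: compound exposure lasted 16 h at 37 °C; actives lower the ATP signal meaning cytotoxicity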
How it was run: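 HCT-116 p53-bla cells (4000/well) rested 5 h at 37C, then received compounds in DMSO (217-fold dilution) for 16 h at 37C, 5% CO2. After the CCF4 read, CellTiter-Glo was added; ATP luminescence was read after 30 min at room temperature.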

[2] = target: Cellular tumor antigen p53 (Homo sapiens) (UniProt P04637); test: TOX21_p53_BLA_p2_ratio: Tox21 HCT-116 p53 Agonism Beta-lactamase Assay, Ratio, Phase 2 (AID 2283592)
Cellular tumor antigen p53 (Homo sapiens), sequence (P04637 whole entry, looked up): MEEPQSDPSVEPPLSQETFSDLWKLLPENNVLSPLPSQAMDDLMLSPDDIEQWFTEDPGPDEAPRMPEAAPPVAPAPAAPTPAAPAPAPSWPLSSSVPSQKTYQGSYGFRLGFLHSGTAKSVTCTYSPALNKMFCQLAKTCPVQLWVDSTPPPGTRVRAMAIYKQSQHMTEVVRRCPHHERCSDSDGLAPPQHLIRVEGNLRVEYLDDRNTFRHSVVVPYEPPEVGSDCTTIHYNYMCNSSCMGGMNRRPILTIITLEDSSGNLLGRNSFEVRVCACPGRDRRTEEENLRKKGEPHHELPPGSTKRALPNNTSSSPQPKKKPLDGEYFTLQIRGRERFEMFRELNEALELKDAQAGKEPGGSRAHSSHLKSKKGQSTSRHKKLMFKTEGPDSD
How it was run: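 Gain-of-signal p53 agonism was scored from the beta-lactamase FRET ratio (460/530 nm, 405 nm excitation) in HCT116 cells treated 16 h at 37C, 5% CO2, with DMSO serving as negative control and baseline.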

[3] = TOX21_p53_BLA_p3_viability: Viability Assessment in the Tox21 HCT-116 p53 Agonism Beta-lactamase Assay, Phase 3 (AID 2283593);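 note: cells exposed to compound for 16 h before reading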
How it was run: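 HCT-116 cells (4000/well) rested 5 h at 37C, then got DMSO compounds by pin tool (217-fold dilution) for 16 h at 37C, 5% CO2. After the bla read, CellTiter-Glo was added and luminescence read at 30 min, room temperature.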

[4] = target: Cellular tumor antigen p53 (Homo sapiens) (UniProt P04637); test: TOX21_p53_BLA_p3_ratio: Tox21 HCT-116 p53 Agonism Beta-lactamase Assay, Ratio, Phase 3 (AID 2283596)
How it was run: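 HCT116 p53-bla cells (4000/well) given compound in DMSO (217-fold dilution) after 5 h, incubated 16 h at 37C. CCF4-AM substrate 2 h at room temperature; 460/530 nm emission ratio, gain fitted against DMSO.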

[5] = TOX21_p53_BLA_p4_viability: Viability Assessment in the Tox21 HCT-116 p53 Agonism Beta-lactamase Assay, Phase 4 (AID 2283597);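 note: hits lower the luminescence signal meaning cytotoxicity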
How it was run: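 Following a 16 h exposure at 37C, the treated HCT116 wells were first read for the FRET ratio. They were then lysed with CellTiter-Glo, and ATP luminescence was recorded after 30 min at room temperature.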

[6] = target: Cellular tumor antigen p53 (Homo sapiens) (UniProt P04637); test: TOX21_p53_BLA_p5_ratio: Tox21 HCT-116 p53 Agonism Beta-lactamase Assay, Ratio, Phase 5 (AID 2283599)
How it was run: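 HCT-116 cells carrying a p53-inducible beta-lactamase reporter were seeded at 4000 cells/well and dosed after 5 h with compound in DMSO (217-fold dilution). After 16 h at 37C, CCF4-AM substrate was added for 2 h, and the 460/530 nm emission ratio was scored as gain-of-signal versus DMSO.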

[7] = TOX21_p53_BLA_p5_viability: Viability Assessment in the Tox21 HCT-116 p53 Agonism Beta-lactamase Assay, Phase 5 (AID 2283600)
How it was run: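 After the 460/530 nm beta-lactamase measurement, the wells received an ATP-detection luciferase reagent; signal was read 30 min later at RT. Compound treatment lasted 16 h on cells pre-incubated 5 h post-seeding.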

[8] = target: Cellular tumor antigen p53 (Homo sapiens) (UniProt P04637); test: TOX21_p53_BLA_p4_ratio: Tox21 HCT-116 p53 Agonism Beta-lactamase Assay, Ratio, Phase 4 (AID 2283601)
How it was run: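 HCT116 cells carrying an inducible beta-lactamase reporter were plated at 4000 cells/well, rested 5 h, then exposed to compounds in DMSO (217-fold dilution) for 16 h at 37C. CCF4-AM substrate was loaded 2 h at room temperature; 460/530 nm emission ratio scored gain-of-signal versus DMSO.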

SMILES | outcome [1] | outcome [2] | outcome [3] | outcome [4] | outcome [5] | outcome [6] | outcome [7] | outcome [8] | AC50 [1] | AC50 [3] | AC50 [5] | AC50 [2] | AC50 [4] | AC50 [6] | AC50 [7] | AC50 [8]
CC(C)(C#N)Nc1nc(Cl)nc(NC2CC2)n1 | inactive | inactive | inactive | inactive | inactive | inactive | inactive | inactive | – | – | – | – | – | – | – | –
COc1ccc(CN2CCN(C(c3ccc(F)cc3)c3ccc(F)cc3)CC2)c(OC)c1OC | – | inactive | – | inactive | – | inactive | inactive | inactive | 23 µM (active) | 23 µM (active) | 23 µM (active) | – | – | – | – | –
Cc1cc(N)c2ccccc2[n+]1CCCCCCCCCC[n+]1c(C)cc(N)c2ccccc21 | inactive | inactive | inactive | inactive | inactive | inactive | inactive | inactive | – | – | – | – | – | – | – | –
CCCC(c1cc(C(C)(C)C)c(O)cc1C)c1cc(C(C)(C)C)c(O)cc1C | – | – | – | – | – | – | – | – | 15 µM (active) | 19.5 µM (active) | 9.81 µM (active) | 32.8 µM (active) | 30.6 µM (active) | 32.2 µM (active) | 17.2 µM (active) | 19.7 µM (active)
CC(C)C[C@H](NC(=O)CNC(=O)[C@H](Cc1ccc(O)cc1)NC(=O)[C@H](CO)NC(=O)[C@H](Cc1c[nH]c2ccccc12)NC(=O)[C@H](Cc1cnc[nH]1)NC(=O)[C@@H]1CCC(=O)N1)C(=O)N[C@@H](CCCN=C(N)N)C(=O)N1CCC[C@H]1C(=O)NCC(N)=O (stereo in doubt) | inactive | inactive | inactive | inactive | inactive | inactive | inactive | inactive | – | – | – | – | – | – | – | –
O=C(Nc1ccc(S(=O)(=O)N2CCOCC2)cc1)c1cc(Cl)ccc1NS(=O)(=O)c1ccc(Cl)s1 | inactive | inactive | inactive | inactive | – | – | inactive | – | – | – | 22 µM (active) | – | – | 21.7 µM (active) | – | 36.5 µM (active)
CCCCCCCCCCCCCC[n+]1ccc(C)cc1 | inactive | – | inactive | – | inactive | inactive | inactive | inactive | – | – | – | 20.1 µM (active) | 27.5 µM (active) | – | – | –
CNc1ccc(O)cc1 | inactive | inactive | – | inactive | inactive | inactive | – | inactive | – | 82 µM (active) | – | – | – | – | 78 µM (active) | –
OCCN1CCN(CCCN2c3ccccc3Sc3ccc(C(F)(F)F)cc32)CC1 | inactive | inactive | inactive | inactive | – | inactive | inactive | – | – | – | 33.5 µM (active) | – | – | – | – | 40.9 µM (active)
CC12CCC(C[N+](C)(CCC[N+](C)(C)C)C1)C2(C)C (stereo not given) | inactive | inactive | inactive | inactive | inactive | inactive | inactive | inactive | – | – | – | – | – | – | – | –
CC[C@@H]([C@H](C)O)n1ncn(-c2ccc(N3CCN(c4ccc(OC[C@@H]5CO[C@@](Cn6cncn6)(c6ccc(F)cc6F)C5)cc4)CC3)cc2)c1=O | inactive | inactive | inactive | inactive | – | inactive | inactive | inactive | – | – | 18.1 µM (active) | – | – | – | – | –
C[C@]12O[C@H](C[C@]1(O)CO)n1c3ccccc3c3c4c(c5c6ccccc6n2c5c31)CNC4=O | – | – | – | – | – | – | inactive | – | 1.06 µM (active) | 1.13 µM (active) | 2.24 µM (active) | 0.0434 µM (active) | 0.0715 µM (active) | 0.0787 µM (active) | – | 0.0528 µM (active)
Cc1onc(-c2c(F)cccc2Cl)c1C(=O)N[C@@H]1C(=O)N2[C@@H]1SC(C)(C)[C@@H]2C(=O)O | inactive | inactive | inactive | inactive | inactive | inactive | inactive | inactive | – | – | – | – | – | – | – | –
CCOc1ccccc1O[C@H](c1ccccc1)[C@H]1CNCCO1 | inactive | inactive | inactive | inactive | inactive | inactive | inactive | inactive | – | – | – | – | – | – | – | –
NC1(c2ccc(-c3nc4ccn5c(=O)[nH]nc5c4cc3-c3ccccc3)cc2)CCC1 | inactive | inactive | inactive | inactive | – | inactive | inactive | inactive | – | – | 8.62 µM (active) | – | – | – | – | –
O=C(CCCN1CCC(O)(c2ccc(Br)cc2)CC1)c1ccc(F)cc1 | inactive | inactive | inactive | inactive | inactive | inactive | inactive | inactive | – | – | – | – | – | – | – | –
O=S(c1cc(Cl)cc(Cl)c1O)c1cc(Cl)cc(Cl)c1O | inactive | – | inactive | – | inactive | inactive | inactive | – | – | – | – | 16.2 µM (active) | 6.85 µM (active) | – | – | 15.1 µM (active)
O=C(O)c1cc(=O)c2c3nc4ccccc4oc-3cc(=O)c2[nH]1 | inactive | inactive | inactive | inactive | inactive | inactive | inactive | inactive | – | – | – | – | – | – | – | –
O=C(Nc1ncc([N+](=O)[O-])s1)c1cccs1 | inactive | – | – | inactive | – | inactive | inactive | inactive | – | 8.44 µM (active) | 13.4 µM (active) | 25 µM (active) | – | – | – | –
CC1=C(C(=O)OC(C)C)C(c2cccc([N+](=O)[O-])c2)C(C(=O)OC2CN(C(c3ccccc3)c3ccccc3)C2)=C(N)N1 (stereo not given) | – | – | – | – | – | – | – | – | 10.3 µM (active) | 9.2 µM (active) | 34.2 µM (active) | 18.3 µM (active) | 17.7 µM (active) | 43.6 µM (active) | 38 µM (active) | 43.5 µM (active)
